Results filed as inconclusive are left out. Calls of active or inactive are those of the source. Calls come from the whole dose curve; as a rule, active = well fitted cell-killing curve with a large enough effect; inconclusive = small, poorly fitted or top-dose-only effect, or effect the other way; inactive = no such curve, though single readings can be large or run the other way.

For 40 compounds, Potency results are on record in PubChem BioAssay (NCATS).
Potency is the fitted concentration of half-maximal effect.

The test can be described thus: Quantitative High-Throughput drug screen in 47 multiple myeloma cell lines against the NCATS MIPE library collection: Delta47_JCRB cell viability assay (AID 1918925; note: nearly all actives have a fitted effect of over 45% in size). The following applies: Delta47 myeloma viability, CellTiter-Glo ATP, 48 h; series mostly up to 45.8 µM. The source says:
PI: Beverly A. Mock Ph.D.
Laboratory of Cancer Biology and Genetics,
Center for Cancer Research, National Cancer Institute,
National Institute of Health, Bethesda, Maryland
Drug resistance and disease progression are common in multiple myeloma (MM) patients, underscoring the need for new therapeutic combinations. […] We hypothesized that effective combinations would reduce MYC expression and enhance p16 activity. […] These preclinical data identify potentially useful drug combinations for evaluation in drug-resistant MM and reveal potential mechanisms of combined drug sensitivity.
Described herein is the primary MIPE qHTS used to cherrypick compounds. Validated compounds were then further tested for potential synergistic activiy.
[1] Peat TJ, Gaikwad SM, Dubois W, Gyabaah-Kessie N, Zhang S, Gorjifard S, Phyo Z, Andres M, Hughitt VK, Simpson RM, Miller MA, Girvin AT, Taylor A, Williams D, D'Antonio N, Zhang Y, Rajagopalan A, Flietner E, Wilson K, Zhang X, Shinn P, Klumpp-Thomas C, McKnight C, Itkin Z, Chen L, Kazandijian D, Zhang J, Michalowski AM, Simmons JK, Keats J, Thomas CJ, Mock BA. Drug combinations identified by high-throughput screening promote cell cycle transition and upregulate Smad pathways in myeloma. Cancer Lett. 2023 Aug 1;568:216284. doi: 10.1016/j.canlet.2023.216284. Epub 2023 Jun 24. PMID: 37356470; PMCID: PMC10408729.
SEQUENCE No. (e.g., 1, 2, 3, etc.); […] (e.g., Cells, Incubation, Reagent, etc.); VALUE and DESCRIPTION.
1; Cells; 5 uL; white, solid bottom 1536-well Greiner assay plate.
2; Compounds; 23 nL; Kalypsis pin tool (Wako USA) equipped with a 1536-well pin head to transfer to the assay plates.
3; Incubation; 48 hours; 37C incubation.
4; Reagent;5uL; CellTiter Glo (Promega).
5; Detector; 425V; Luminescence; Viewlux PerkinElmer.
NOTES (numbers refer to Sequence numbers above)
1. The cell-based screening methods employed in this study were like those previously published. Briefly, the corresponding myeloma cell lines were screened in 1,536-well plates with 500 cells, 5-uL per well for inhibition of cell viability (assessed by measuring ATP levels with CellTiterGlo).
2. NCATS MIPE 4.0 library of approved and investigational drugs were added using the Kalypsis pin tool. Wells treated with DMSO only for 100% viability and media only wells for 0% viability were used as controls.
3. The assay plates were covered and incubated for 48 hours in a 37C, 5% CO2 incubator with controlled humidity.
4. After 48 hours, CellTilter-GloTM luminescent substrate mix (Promega) reagent was added to the assay plate and plates we incubated for 5 min at room temperature.
5. Signal was measured as median relative luminescence units on a ViewLux (PerkinElmer) multiplate reader.
[1] Heske CM, Davis MI, Baumgart JT, Wilson K, Gormally MV, Chen L, Zhang X, Ceribelli M, Duveau DY, Guha R, Ferrer M, Arnaldez FI, Ji J, Tran HL, Zhang Y, Mendoza A, Helman LJ, Thomas CJ. Matrix Screen Identifies Synergistic Combination of PARP Inhibitors and Nicotinamide Phosphoribosyltransferase (NAMPT) Inhibitors in Ewing Sarcoma. Clin Cancer Res. 2017 Dec 1;23(23):7301-7311. doi: 10.1158/1078-0432.CCR-17-1121. Epub 2017 Sep 12. PMID: 28899971; PMCID: PMC6636827.
(In ATP-based viability assays light output follows the ATP content of the culture.)
In the case of `CCC(=C(c1ccccc1)c1ccc(OCCN(C)C)cc1)c1ccccc1`, the Potency is 23.5 µM (active).

Take `CC[C@@H]1C(=O)N(C)c2cnc(Nc3ccc(C(=O)NC4CCC(N5CCN(CC6CC6)CC5)CC4)cc3OC)nc2N1C(C)C` (stereo not given in full): the Potency was 1.48 µM (active).

Take `CN(C)CC=CC(=O)Nc1cc2c(Nc3ccc(F)c(Cl)c3)ncnc2cc1O[C@H]1CCOC1`: the Potency was 3.72 µM (active).

With `CCCCCCCCCC(=O)N[C@@H](Cc1c[nH]c2ccccc12)C(=O)N[C@H](CC(N)=O)C(=O)N[C@@H](CC(=O)O)C(=O)N[C@@H]1C(=O)NCC(=O)N[C@@H](CCCN)C(=O)N[C@@H](CC(=O)O)C(=O)N[C@H](C)C(=O)N[C@@H](CC(=O)O)C(=O)NCC(=O)N[C@H](CO)C(=O)N[C@@H]([C@@H](C)CC(=O)O)C(=O)N[C@@H](CC(=O)c2ccccc2N)C(=O)O[C@@H]1C`, the Potency entry was “inactive”.

On to `COc1cccc2c(NCc3ccccc3)nc(-n3c(N)nc4ccccc43)nc12`, for which the Potency was 2.96 µM (active).

Regarding `CCNC(=O)Nc1ccc2ncc(Nc3ccc(C)cc3)nc2n1`, the Potency is 3.32 µM (active).

With `CCOc1ccccc1OCCNC(C)Cc1ccc(OC)c(S(N)(=O)=O)c1` (stereo not given), the Potency entry is “inactive”.

Regarding `Nc1ccn([C@@H]2CS[C@H](CO)O2)c(=O)n1`, the Potency was 42.9 µM (active).

As to `Cc1nc(Nc2n[nH]c3c2CN(C(=O)N[C@H](CN(C)C)c2ccccc2)C3(C)C)c2sccc2n1`, the Potency is 0.0332 µM (active).

Regarding `CNC(=O)c1c(F)cccc1Nc1nc(Nc2cc3c(cc2OC)CCN3C(=O)CN(C)C)nc2[nH]ccc12`, the Potency was 0.0526 µM (active).

In the case of `c1nc2nc(Nc3ccc(N4CCOCC4)cc3)nc(NC3CCCCC3)c2[nH]1`, the Potency is 6.62 µM (active).

On to `CNc1nccc(-c2cccnc2Oc2cc(C(=O)Nc3cccc(C(F)(F)F)c3)ccc2C)n1`, for which the Potency is 16.6 µM (active).

As for `Cc1cc(C(=O)N2CCN(c3cccc(Cl)c3)CC2)n(-c2ccccc2)n1`, the Potency was 0.833 µM (active).

For `COc1ccc(C(=O)CC2(O)C(=O)Nc3c(Cl)ccc(Cl)c32)cc1` (stereo not given), the Potency was 3.72 µM (active).

In the case of `Cc1cc(CN2CCN(c3c(Br)cnc4nc(-c5ccc(N6CCN(C)CC6)cc5)[nH]c34)CC2)no1`, the Potency is 2.64 µM (active).

With `Cc1ccc(NC(=O)C2(c3ccc4c(c3)OC(F)(F)O4)CC2)nc1-c1cccc(C(=O)O)c1`, the Potency is 0.0526 µM (active).

In the case of `CC(O)C1C(=O)N2C(C(=O)O)=C(SC3CNC(C(=O)N(C)C)C3)C(C)C12` (stereo not given), the Potency result was “inactive”.

With `CN(C)CCCN=c1c2ccccc2n(C)c2[nH]c(=O)n(C)c(=O)c12`, the Potency is 16.6 µM (active).

Consider `COC(=O)[C@]12CCC(C)(C)C[C@@H]1[C@@H]1C(=O)C=C3[C@@]4(C)C=C(C#N)C(=O)C(C)(C)[C@@H]4CC[C@@]3(C)[C@]1(C)CC2`, for which the Potency was 0.235 µM (active).

With `COc1cc(Nc2ncc(F)c(Nc3ccc4c(n3)N(COP(=O)(O)O)C(=O)C(C)(C)O4)n2)cc(OC)c1OC`, the Potency was 5.9 µM (active).

`O=c1[nH]nc(Sc2ncc([N+](=O)[O-])s2)n1-c1ccc2c(c1)OCCO2`: the Potency was 2.35 µM (active).

For `Cc1ccc(C(=O)Nc2cccc(C(F)(F)F)c2)cc1-c1ccc2nc(NCCN3CCOCC3)ncc2c1`, the Potency was 13.2 µM (active).

Turning to `COc1cc2nccc(Oc3ccc(NC(=O)C4(C(=O)Nc5ccc(F)cc5)CC4)cc3)c2cc1OC`, the Potency was 18.7 µM (active).

In the case of `CCCCc1nc2cc(C=CC(=O)NO)ccc2n1CCN(CC)CC`, the Potency was 0.469 µM (active).

With `COCCOc1ccc2c(c1)ncn2-c1ccc2cccc(N3CCC(N)CC3)c2n1`, the Potency was 4.18 µM (active).

For `CC1(C)O[C@@H]2C[C@@H]3[C@H]4C[C@@H](F)C5=CC(=O)C=C[C@]5(C)[C@@]4(F)[C@@H](O)C[C@]3(C)[C@]2(C(=O)CO)O1`, the Potency entry is “inactive”.

Consider `O=C(NCCS(=O)(=O)c1ccc(C(F)(F)F)cn1)c1ccc(Cl)cc1`, for which the Potency entry was “inactive”.

For the compound `CNC(=O)c1ccc(N2C(=S)N(c3cnc(C#N)c(C(F)(F)F)c3)C(=O)C23CCC3)cc1F`, the Potency is 0.743 µM (active).

Turning to `C[C@@H]1COC(Nc2ccc3ncnc(Nc4ccc(OCc5nccs5)c(Cl)c4)c3c2)=N1`, the Potency is 2.64 µM (active).

On to `CN(C)Cc1c(C(=O)NCCOc2ccc(C(=O)NO)cc2)oc2ccccc12`, for which the Potency was 1.05 µM (active).

As to `CC(C)c1cc(C(=O)N2Cc3ccc(CN4CCN(C)CC4)cc3C2)c(O)cc1O`, the Potency is 0.296 µM (active).

On to `Cc1ccc(S(=O)(=O)Nc2cc(Cl)ccc2C(=O)Nc2nc(-c3ccccc3)cs2)cc1`, for which the Potency is 4.69 µM (active).

`CC(C)(C)c1cc(C(C)(C)C)c(NC(=O)c2c[nH]c3ccccc3c2=O)cc1O`: the Potency result is “inactive”.

For the compound `CC[C@H]1CN2CCc3cc(OC)c(OC)cc3[C@H]2C[C@@H]1C[C@@H]1NCCc2cc(OC)c(OC)cc21`, the Potency was 0.166 µM (active).

As for `Cc1cn(-c2cc(NC(=O)c3ccc(C)c(Nc4nccc(-c5cccnc5)n4)c3)cc(C(F)(F)F)c2)cn1`, the Potency entry was “inactive”.

Regarding `COc1cc2ncnc(Nc3ccc(F)c(Cl)c3)c2cc1NC(=O)C=CCN1CCCCC1`, the Potency was 5.26 µM (active).

`CNC(=O)CN1CCC(Oc2cc3c(Nc4cccc(Cl)c4F)ncnc3cc2OC)CC1`: the Potency is 0.0187 µM (active).

As to `CNC(=O)c1cc(Oc2ccc(NC(=O)Nc3cc(C(C)(C)C)nn3-c3ccc4ncccc4c3)c(F)c2)ccn1`, the Potency is 5.9 µM (active).

Turning to `CC=CC1=C(C(=O)O)N2C(=O)[C@H](NC(=O)[C@H](N)c3ccc(O)cc3)[C@@H]2SC1`, the Potency result was “inactive”.

Take `Nc1ncnc2c1c(-c1cnc3[nH]ccc3c1)nn2C1CCCC1`: the Potency is 0.235 µM (active).
